Laboratory results as given in PubChem BioAssay (NCATS).
Where “and” joins values, the source holds several entries; their conditions need not be identical. Equal entries are not always repeated. Results filed as inconclusive are left out. Calls of active or inactive are those of the source. Unless noted, calls follow the shape of the full dose curve.

What was measured:
[1] = biological target: Bile acid receptor (Homo sapiens) (UniProt Q96RI1); test: qHTS assay for small molecule agonists of farnesoid X receptor signaling (AID 588527); conditions: HEK293T FXR-UAS-bla, beta-lactamase ratio, 16 h; stronger effect = higher value;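 also: 0% = vehicle basal and 100% = reference agonist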
Chain of Bile acid receptor (Homo sapiens) (Q96RI1 whole entry, looked up): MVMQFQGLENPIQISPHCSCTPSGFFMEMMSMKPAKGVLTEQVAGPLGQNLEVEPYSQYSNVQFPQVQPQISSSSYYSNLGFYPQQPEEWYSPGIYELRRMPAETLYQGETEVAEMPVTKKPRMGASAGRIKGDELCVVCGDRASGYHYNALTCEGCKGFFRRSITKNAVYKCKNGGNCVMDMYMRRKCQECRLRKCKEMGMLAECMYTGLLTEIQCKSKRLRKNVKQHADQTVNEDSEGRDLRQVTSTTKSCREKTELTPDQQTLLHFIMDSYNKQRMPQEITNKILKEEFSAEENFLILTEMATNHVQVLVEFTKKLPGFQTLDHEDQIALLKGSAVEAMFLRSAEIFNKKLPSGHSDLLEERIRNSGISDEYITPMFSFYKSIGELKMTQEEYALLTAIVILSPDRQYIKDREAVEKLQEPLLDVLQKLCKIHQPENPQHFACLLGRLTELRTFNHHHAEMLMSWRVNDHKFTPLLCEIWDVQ
Procedure, shortened: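 FXR-UAS-bla HEK293T, 10% dialyzed FBS; cpds up to 92 uM titration, 16 h 37 C; CCF4 dye 2 h RT; fluorescence. Normalized to chenodeoxycholic acid 100 uM (100%) and DMSO (0%); Hill fit gives EC50, efficacy.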

[2] = biological target: Peroxisome proliferator-activated receptor delta (Homo sapiens) (UniProt Q03181); test: qHTS assay for small molecule agonists of peroxisome proliferator-activated receptor delta signaling (AID 588534); conditions: HEK293T PPARdelta-UAS-bla, beta-lactamase ratio, 18 h; series mostly up to 76.7 µM;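 also: 0% = DMSO basal wells and 100% = positive control agonist at 10 µM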
Chain of Peroxisome proliferator-activated receptor delta (Homo sapiens) (Q03181 whole entry, looked up): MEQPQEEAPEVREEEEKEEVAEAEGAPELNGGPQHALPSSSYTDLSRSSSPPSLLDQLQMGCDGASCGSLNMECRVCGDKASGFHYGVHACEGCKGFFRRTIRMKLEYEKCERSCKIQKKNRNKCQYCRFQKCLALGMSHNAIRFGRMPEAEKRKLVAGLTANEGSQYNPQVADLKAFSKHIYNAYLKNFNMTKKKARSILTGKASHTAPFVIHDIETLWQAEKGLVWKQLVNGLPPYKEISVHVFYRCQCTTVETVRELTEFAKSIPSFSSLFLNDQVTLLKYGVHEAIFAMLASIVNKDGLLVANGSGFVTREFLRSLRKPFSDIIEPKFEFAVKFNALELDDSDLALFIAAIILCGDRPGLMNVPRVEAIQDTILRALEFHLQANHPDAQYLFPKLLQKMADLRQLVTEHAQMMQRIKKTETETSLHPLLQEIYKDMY
Procedure, shortened: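 Agonist-mode beta-lactamase reporter readout (CCF4 dye, 2 h at RT) after 18 h at 37 °C exposure to a titration; Hill-equation fitting gave EC50 and maximal response.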

[3] = biological target: Glucocorticoid receptor (Homo sapiens) (UniProt P04150); test: qHTS assay for small molecule agonists of glucocorticoid receptor signaling (AID 588532; active = well fitted curve in the direction sought with a large enough effect in the signal ratio, with a control signal flat; the % refers to the signal ratio;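 also: 100% = dexamethasone at 0.1 µM and 0% = DMSO only wells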); conditions: HeLa MMTV-bla, beta-lactamase ratio, agonist, 18 h; stronger effect = higher value; percent of dexamethasone control, DMSO zero
Chain of Glucocorticoid receptor (Homo sapiens) (P04150 whole entry, looked up): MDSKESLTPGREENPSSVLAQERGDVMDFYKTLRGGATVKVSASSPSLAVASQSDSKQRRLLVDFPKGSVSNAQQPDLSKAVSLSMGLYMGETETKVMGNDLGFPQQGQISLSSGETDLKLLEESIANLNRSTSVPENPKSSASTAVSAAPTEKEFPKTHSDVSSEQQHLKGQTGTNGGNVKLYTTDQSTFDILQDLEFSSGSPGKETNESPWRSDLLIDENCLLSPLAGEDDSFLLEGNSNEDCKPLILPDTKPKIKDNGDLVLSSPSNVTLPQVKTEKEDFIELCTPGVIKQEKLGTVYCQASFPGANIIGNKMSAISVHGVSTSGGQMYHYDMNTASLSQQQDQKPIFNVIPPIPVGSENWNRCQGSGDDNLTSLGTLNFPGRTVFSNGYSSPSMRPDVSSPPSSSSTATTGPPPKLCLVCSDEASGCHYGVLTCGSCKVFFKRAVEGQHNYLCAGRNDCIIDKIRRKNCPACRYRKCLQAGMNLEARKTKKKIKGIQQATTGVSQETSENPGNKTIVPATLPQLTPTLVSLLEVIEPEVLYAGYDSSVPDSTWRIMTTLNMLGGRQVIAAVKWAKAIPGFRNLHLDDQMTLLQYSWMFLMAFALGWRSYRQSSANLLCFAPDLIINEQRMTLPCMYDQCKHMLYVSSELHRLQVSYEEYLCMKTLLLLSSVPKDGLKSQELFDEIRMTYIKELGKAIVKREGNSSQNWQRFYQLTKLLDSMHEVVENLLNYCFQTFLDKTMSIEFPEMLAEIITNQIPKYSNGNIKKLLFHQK
Procedure, shortened: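 Titration series, up to 92 uM, applied to GRE-bla HeLa cells for 18 h at 37 C. Detection by CCF4 FRET substrate after 2 h at RT.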

[4] = biological target: Bile acid receptor (Homo sapiens) (UniProt Q96RI1); test: qHTS assay for small molecule antagonists of farnesoid X receptor signaling (AID 588526); conditions: HEK293T FXR-UAS-bla, beta-lactamase ratio, antagonist mode; series mostly up to 76.7 µM; also: % is scaled to controls: 0 for no effect and ±100 for the full control effect
Procedure, shortened: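 Concentration-response titrations were fitted to the Hill equation for half-maximal inhibition and maximal response, with data normalised to 50 uM chenodeoxycholic acid and DMSO control wells. Cells: FXR-UAS-bla HEK293T, dialyzed FBS.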

[5] = qHTS assay for small molecule antagonists of peroxisome proliferator-activated receptor delta signaling (AID 588535; active = well fitted inhibition curve with a large enough effect in the signal ratio, with a control signal flat, not every such curve was filed as active; the % refers to the signal ratio;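 as to max response: cells co-treated with a PPAR-delta agonist as stimulator during compound exposure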); conditions: HEK293T PPARd-UAS-bla, beta-lactamase FRET ratio, 18 h; 460 nm channel
Procedure, shortened: (§1)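 Inhibition of PPAR-delta response element-driven beta-lactamase expression is measured in HEK293T cells exposed to a compound titration series for 18 hrs at 37 C. Half-maximal inhibition comes from Hill equation fitting.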

[6] = biological target: Peroxisome proliferator-activated receptor delta (Homo sapiens) (UniProt Q03181); test: as above; conditions: HEK293T PPARd-UAS-bla, beta-lactamase FRET ratio, 18 h; series mostly up to 76.7 µM
Procedure, shortened: as §1

[7] = biological target: Peroxisome proliferator-activated receptor gamma (Homo sapiens) (UniProt P37231); test: qHTS assay for small molecule agonists of peroxisome proliferator-activated receptor gamma signaling (AID 588536; active = well fitted curve in the direction sought with a large enough effect in the signal ratio, with a control signal flat, not every such curve was filed as active; the % refers to the signal ratio;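 also: 0% = DMSO basal wells and 100% = rosiglitazone at 2 µM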); conditions: HEK293 PPARg-UAS-bla, beta-lactamase ratio, 16 h, percent of rosiglitazone response, DMSO as zero; series mostly up to 76.7 µM
Chain of Peroxisome proliferator-activated receptor gamma (Homo sapiens) (P37231 whole entry, looked up): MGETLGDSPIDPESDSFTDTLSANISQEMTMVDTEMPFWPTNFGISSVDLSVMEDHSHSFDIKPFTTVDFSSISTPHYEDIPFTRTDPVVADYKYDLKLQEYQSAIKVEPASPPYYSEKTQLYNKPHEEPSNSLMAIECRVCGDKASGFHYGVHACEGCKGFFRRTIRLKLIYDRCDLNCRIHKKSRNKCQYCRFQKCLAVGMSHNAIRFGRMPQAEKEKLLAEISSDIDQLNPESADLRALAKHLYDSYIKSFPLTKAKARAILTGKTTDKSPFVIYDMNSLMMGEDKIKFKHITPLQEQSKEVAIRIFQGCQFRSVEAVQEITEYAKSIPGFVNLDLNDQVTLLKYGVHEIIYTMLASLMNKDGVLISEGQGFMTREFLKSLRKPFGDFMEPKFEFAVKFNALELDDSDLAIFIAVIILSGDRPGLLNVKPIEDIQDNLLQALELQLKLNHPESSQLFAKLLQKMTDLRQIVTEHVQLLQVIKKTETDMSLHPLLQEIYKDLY
Procedure, shortened: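 Compound treatment: 16 h, 37 C, HEK293 GeneBLAzer cells. Detection: CCF4, 2 h RT. Values: Hill-fit EC50, efficacy as % of 2 uM rosiglitazone.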

[8] = biological target: Peroxisome proliferator-activated receptor gamma (Homo sapiens) (UniProt P37231); test: qHTS assay for small molecule antagonists of peroxisome proliferator-activated receptor gamma signaling (AID 588537; active = well fitted inhibition curve with a large enough effect in the signal ratio, with a control signal flat, not every such curve was filed as active; the % refers to the signal ratio;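 also: reporter cells co-stimulated with 50 nM rosiglitazone agonist during compound treatment; % of control where 0% means no effect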); conditions: HEK293 PPARg-UAS-bla, beta-lactamase ratio, antagonist mode; series mostly up to 76.8 µM
Procedure, shortened: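 Compounds are tested as concentration series for inhibition of rosiglitazone-driven (50 nM) reporter expression in GeneBLAzer PPAR-gamma-UAS-bla HEK293 cells. After 16 h at 37 C, CCF4 substrate is added for 2 h at room temperature and blue/green fluorescence is measured.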

[9] = biological target: Vitamin D3 receptor (Homo sapiens) (UniProt P11473); test: qHTS assay for small molecule antagonists of vitamin D receptor signaling (AID 588541); conditions: HEK293T VDR-UAS-bla, beta-lactamase ratio, antagonist mode; series mostly up to 76.7 µM;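 also: receptor activated by calcitriol during compound treatment; % is scaled to controls: 0 for no effect and ±100 for the full control effect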
Chain of Vitamin D3 receptor (Homo sapiens) (P11473 whole entry, looked up): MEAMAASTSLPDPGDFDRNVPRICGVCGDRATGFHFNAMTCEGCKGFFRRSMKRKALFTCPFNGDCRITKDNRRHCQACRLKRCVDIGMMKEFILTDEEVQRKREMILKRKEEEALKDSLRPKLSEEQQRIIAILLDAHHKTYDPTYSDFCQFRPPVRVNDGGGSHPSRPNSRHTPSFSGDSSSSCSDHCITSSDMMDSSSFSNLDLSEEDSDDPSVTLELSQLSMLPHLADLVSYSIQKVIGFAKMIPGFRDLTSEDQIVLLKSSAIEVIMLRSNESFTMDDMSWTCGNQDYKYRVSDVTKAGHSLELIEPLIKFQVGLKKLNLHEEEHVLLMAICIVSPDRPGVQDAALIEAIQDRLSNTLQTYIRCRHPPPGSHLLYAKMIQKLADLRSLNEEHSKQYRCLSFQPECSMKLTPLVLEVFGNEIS
Procedure, shortened: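 VDR-UAS-bla HEK293T cells (2000/well, 2% charcoal-stripped FBS) were treated with titrated compounds plus 1-alpha,25-dihydroxyvitamin D3 (50 nM or 3 nM final) for 16 h at 37 C. CCF4 beta-lactamase fluorescence was read; Hill fits gave IC50.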

For `CCCCC1C(=O)N(c2ccccc2)N(c2ccccc2)C1=O`, the activation [1] was -3.79% (inactive) and -9.64% (inactive).
With `COc1ccc2cc3[n+](cc2c1OC)CCc1cc2c(cc1-3)OCO2` the activation [1] was -1.09% (inactive).
With `CN(C)C(=S)SC(=S)N(C)C` the activation [1] was 1.4% (inactive) and the outcome [2] was “inactive”.
For `N#Cc1nn(-c2c(Cl)cc(C(F)(F)F)cc2Cl)c(N)c1S(=O)C(F)(F)F` (centres undefined), the activation [1] was 6.05% (inactive) and the activation [3] was -6.58% (inactive).
For `CC/C(=C(/CC)c1ccc(O)cc1)c1ccc(O)cc1`, the activation [1] was 2% (inactive) and 5.54% (inactive).
For `COCC(=O)N(c1c(C)cccc1C)C(C)C(=O)OC` (centres undefined), the Potency [4] was “inactive”, the activation [1] was 3.52% (inactive) and the outcome [2] was “inactive”. The max response [5] was -19%, the Potency [6] was “inactive” and the outcome [7] was “inactive”. The Potency [8] was “inactive” and the outcome [9] was “inactive”.
For `CNC(=O)Oc1ccc2c(c1)[C@]1(C)CCN(C)[C@@H]1N2C`, the activation [1] was 1.98% (inactive) and the outcome [2] was “inactive”.
For `NS(=O)(=O)c1cc2c(cc1Cl)NCNS2(=O)=O`, the activation [1] was -0.539% (inactive) and 0.498% (inactive).
In the case of `Cn1cnc2c1c(=O)[nH]c(=O)n2C`, the activation [1] is reported as 0.0385% (inactive) and the outcome [2] is reported as “inactive”.
In the case of `CCOC(=O)C(C)(C)Oc1ccc(Cl)cc1`, the activation [1] is reported as 1.97% (inactive) and the outcome [2] is reported as “inactive”.
With `Oc1ccc(/C=C/c2cc(O)cc(O)c2)cc1` the activation [1] was -3.05% (inactive) and -1.39% (inactive) and the outcome [2] was “inactive”.
In the case of `CCOc1ccccc1C(N)=O`, the activation [1] is reported as -0.664% (inactive) and the outcome [2] is reported as “inactive”.
With `C[C@]12CC[C@@H]3c4ccc(O)cc4CC[C@H]3[C@@H]1CCC2=O` the activation [1] was 5.41% (inactive).
In the case of `c1ccc2[nH]c(-c3cscn3)nc2c1`, the activation [1] is reported as -0.341% (inactive) and 3.24% (inactive) and the outcome [2] is reported as “inactive”.
